High-throughput results: PubChem BioAssay, National Center for Advancing Translational Sciences (NCATS)
PLK1 PBD inh: qHTS for Inhibitors of PLK1-PDB (polo-like kinase 1 - polo-box domain): Primary Screen | Serine/threonine-protein kinase PLK1 (Homo sapiens), P53350 | Plk1 PBD binding of FITC phosphopeptide, fluorescence polarization | Potency, µM, for inactives: max response, negative = inhibition, most hits filed as inhibitors | 360,000 compounds, 2.8% hits; further: series mostly up to about 57 µM; nearly all actives have a fitted effect of over 65% in size
TDP1 inh: qHTS Assay for Inhibitors of Tyrosyl-DNA Phosphodiesterase (TDP1) | Tyrosyl-DNA phosphodiesterase 1 (Homo sapiens), Q9NUW8 | recombinant TDP1, AlphaScreen DNA substrate cleavage | Potency, µM (top dose mostly 130 µM), inactives show top-dose activity change, negative = inhibition, most hits filed as inhibitors | 350,000 compounds, 0.28% hits | AID 485290, 2010; further: nearly all actives have a fitted effect of over 40% in size
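Tdp1 1 nM final; 15 min RT w/ cpd; substrate 15 nM, 5 min; beads 10 ug/ml, 10 min; AlphaScreen read. Neg ctrl: no enzyme.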
VDR inhibitor: Inhibitors of the vitamin D receptor (VDR): qHTS | Vitamin D3 receptor (Homo sapiens), P11473 | VDR-SRC2-3 peptide fluorescence polarization, 2 h | Potency, µM, inactives show max response, negative = inhibition, hits mostly inhibitors | 400,000 compounds, 0.93% hits | AID 504847, 2011
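Compounds are added to VDR with labelled SRC2-3 coactivator peptide and held 2 h at room temperature. Inhibition of the VDR–peptide interaction is then read as a change in fluorescence polarization.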
TDP1 cell CPT: qHTS for Inhibitors of human tyrosyl-DNA phosphodiesterase 1 (TDP1): qHTS in cells in presence of CPT; 420,000 compounds, 12% hits; chicken DT40 Tdp1-/-;hTDP1 cells + 20 nM CPT, ATP luminescence, 48 h; Potency, µM (series often up to 46.2 µM), inactives show at the highest dose activity change, negative = growth inhibition, usual class: inhibitors; AID 686979, 2013; further: nearly all actives have a fitted effect of over 55% in size
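Chicken DT40 Tdp1-/- cells complemented with human TDP1, 400 cells/well, exposed to compounds plus 20 nM camptothecin for at least 48 h at 37 C; viability read as ATP content by CellTiter-Glo luminescence.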
KAT2A inh: qHTS Assay for Inhibitors of GCN5L2 | GCN5L2 HAT assay, ThioGlo1 CoA-SH fluorescence | Potency, µM (top dose mostly 58.9 µM), inactives show at the highest dose activity change, negative = inhibition, usual class: inhibitors | 390,000 compounds, 0.21% hits | AID 504327, 2011
Target sequence (Q92830 whole entry, looked up): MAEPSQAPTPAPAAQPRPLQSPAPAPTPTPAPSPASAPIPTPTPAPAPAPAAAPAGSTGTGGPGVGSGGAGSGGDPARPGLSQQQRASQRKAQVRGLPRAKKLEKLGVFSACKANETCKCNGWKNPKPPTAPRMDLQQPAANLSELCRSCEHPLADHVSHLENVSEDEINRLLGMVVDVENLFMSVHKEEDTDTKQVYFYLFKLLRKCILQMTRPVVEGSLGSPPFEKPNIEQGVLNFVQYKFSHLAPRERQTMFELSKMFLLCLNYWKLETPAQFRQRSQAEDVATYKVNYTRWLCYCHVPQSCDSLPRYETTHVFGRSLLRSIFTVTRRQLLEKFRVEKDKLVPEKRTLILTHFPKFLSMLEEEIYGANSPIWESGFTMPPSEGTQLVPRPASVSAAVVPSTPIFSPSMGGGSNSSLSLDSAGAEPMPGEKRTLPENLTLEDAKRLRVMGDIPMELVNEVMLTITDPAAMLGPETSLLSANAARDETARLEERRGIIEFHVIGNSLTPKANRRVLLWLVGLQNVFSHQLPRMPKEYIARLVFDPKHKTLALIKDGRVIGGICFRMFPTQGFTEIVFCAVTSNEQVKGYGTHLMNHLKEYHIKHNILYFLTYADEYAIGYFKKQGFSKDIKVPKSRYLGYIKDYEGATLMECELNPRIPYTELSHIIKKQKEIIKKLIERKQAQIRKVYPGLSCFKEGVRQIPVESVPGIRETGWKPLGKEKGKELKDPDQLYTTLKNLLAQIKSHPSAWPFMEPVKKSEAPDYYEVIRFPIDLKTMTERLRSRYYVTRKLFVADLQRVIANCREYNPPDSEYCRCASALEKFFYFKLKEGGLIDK
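Free CoA generated was detected with ThioGlo1 (50uM) fluorescence at Ex340nm/Em540nm, read immediately and after 20 min at room temperature. Enzyme, 20 nM in HEPES pH 7.5 buffer, saw compounds 15 min before adding 75uM H3(1-25) peptide and 70uM acetyl-CoA.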
TDP1 cell noCPT: qHTS for Inhibitors of human tyrosyl-DNA phosphodiesterase 1 (TDP1): qHTS in cells in absence of CPT. 420,000 compounds, 15% hits. Potency, µM (highest dose often 46.2 µM), inactives show top-dose activity change, negative = growth inhibition, actives largely listed as inhibitors. DT40 Tdp1-/- hTDP1 cells, no CPT, ATP luminescence, 48 h; further: nearly all actives have a fitted effect of over 55% in size
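No-CPT arm: Tdp1-/-;hTDP1 DT40 cells (400/well) plus compounds, incubated ≥48 hr at 37 °C. Readout CellTiter-Glo luminescence.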
Starred values were filed as active, the others as inactive; u = inconclusive; x = no result shown; ! = a repeat was not active; [ ] = dose if it differs, or a comment. Most compounds without a hit are left out; they make up all but 18% or so of the library. The call rests on the fitted dose curve; in most records, active means well fitted curve in the direction sought with a large enough effect; inconclusive means small, poorly fitted or top-dose-only effect, or another doubt; inactive means no such curve, though single readings can be large; an effect the other way counts as inactive or inconclusive. On the % scale 0 is the no-effect control and ±100 the full control effect; potency means the concentration at half of the fitted maximal effect.

SMILES	PLK1 PBD inh	TDP1 inh	VDR inhibitor	TDP1 cell CPT	KAT2A inh	TDP1 cell noCPT
COc1ccccc1C(=O)C1CCCN(C(=O)CCn2cnnn2)C1 (stereo not given)	-16.3%	x	-14.3%	-21.5%	4.0%	17.0%
CCCOC(=O)c1ccc(NC(=O)Cc2csc(C)n2)cc1	x	2.3%	-0.6%	-37.2%	-10.3%	u
CCOc1ncccc1C(=O)N(C)CC(=O)Nc1ccccc1SC	-1.2%	2.8%	-19.5%	23.4%	5.3%	-8.2%
Cc1cccc(CS(=O)(=O)CC2Nc3ccc(C(=O)NCc4ccccc4Cl)cc3NC2=O)c1 (stereo not given)	x	2.6%	8.1%	8.2µM*	-3.0%	u
O=C(NCc1ccccc1)C1CCN(C(=O)c2cnn(-c3ccccc3)c2-n2cccc2)CC1	x	1.0%	3.4%	-29.6%	-4.8%	-18.7%
COc1cc(/C=N/NC(=O)c2cccnc2)ccc1OC(=O)c1ccc([N+](=O)[O-])cc1	1.1%	44.7µM*	32.5%	-19.4%	-9.9%	-0.8%
Cc1nc(C)c(CCNS(=O)(=O)c2ccc(C)c(C)c2)s1	x	3.3%	6.6%	x	-6.6%	x
Cc1cccc(CNc2ncnc3ccc(-c4ccc(C(=O)N(C)C)cc4)cc23)c1	x	2.7%	2.6%	u	-15.2%	25.9µM*
COc1ccc(OCC(=O)N2c3ccc(C)cc3C3CN(C)CCC32)cc1 (stereo not given)	-0.2%	-2.6%	8.5%	18.3%	-6.6%	2.3%
CNS(=O)(=O)c1ccc(NC(=S)Nc2ccc3c(c2)OCO3)cc1	18.9µM*	4.9%	-18.4%	6.3%	-2.1%	7.4%
N[C@H](C(=O)O)c1nn[nH]n1	x	10.7%[56.1 µM]	0.8%	-9.8%	-5.4%	-8.9%
Cc1cccc(NC(=O)c2ccc(S(=O)(=O)N3CCCCC3)cc2)n1	-7.9%	x	-14.9%	-27.6%	-2.6%	-26.0%
COc1ccccc1NC(=O)Cn1nnc(-c2ccccc2NS(=O)(=O)c2ccccc2)n1	0.1%	2.6%	-4.9%	13µM*	-7.9%	18.4µM*
CC1C(=O)N(Cc2cn(CCC3OCCCO3)nn2)CCS(=O)(=O)N1Cc1ccc(-c2ccc(F)cc2)cc1 (stereo not given)	0.1%	x	x	11.6µM*	x	18.4µM*
CC1=C(C(=O)N2CCOCC2)CC(CC(=O)NCCc2ccccn2)C(=O)N1Cc1ccc(C(C)(C)C)cc1 (stereo not given)	2.7%	x	x	-23.8%	x	-18.0%
CCOc1cc(C(c2c(O)nc(SC)[nH]c2=O)c2c(O)nc(SC)[nH]c2=O)ccc1O	11.9µM*	x	u	-3.6%	x	-17.7%
CN(C(=O)CSc1nc2[nH]ncc2c(=O)[nH]1)c1ccccc1	-5.4%	x	-11.9%	-2.3%	-1.5%	2.9%
Cc1ccc(-c2cn(-c3ccc(SC(F)F)cc3)c3[n+]2CCC3)cc1	-21.1%	-5.3%	-10.4%	0.651µM*	10.9%	0.461µM*
COc1ccc2nc(C)cc(N3CCN(S(=O)(=O)c4ccccc4F)CC3)c2c1	-2.7%	2.5%	-22.9%	u	0.3%	3.26µM*
Cc1ccc(OCC(=O)Nc2ccccc2[N+](=O)[O-])c(Br)c1	-14.8%	6.0%	0.4%	-8.8%	-4.0%	-25.1%
CN1CCc2nc3sc(C(=O)Nc4cccc(C#N)c4)c(N)c3cc2C1	x	-7.1%	-22.7%	20.6µM*	-5.8%	8.2µM*
COc1ccccc1CNc1ncnc2ccc(-c3ccccc3OC)cc12	x	x	-2.5%	u	-6.8%	u
Cn1cnnc1SCc1ccc(C(=O)N=Nc2c(O)n(Cc3ccc(Cl)cc3)c3ccccc23)cc1	-16.4%	8.9%	-1.9%	20.6µM*	-11.2%	10.3µM*
COc1ccc(CC(=S)N2CCOCC2)cc1OC	-6.5%	2.0%	-9.8%	-13.1%	-1.6%	-11.7%
CCNC(=O)C1CCCN1S(=O)(=O)c1ccc2ccccc2c1 (stereo not given)	0.9%	3.2%	5.7%	u	-1.2%	-23.4%
SMILES	PLK1 PBD inh	TDP1 inh	VDR inhibitor	TDP1 cell CPT	KAT2A inh	TDP1 cell noCPT
CCN(CC)S(=O)(=O)c1ccc(N2CCOCC2)c(NC(=O)c2nn(C(C)C)c(=O)c3ccccc23)c1	-9.9%	x	x	10.3µM*	x	5.17µM*
Cc1ccc(Nc2cc(-c3ccccc3)nc(C)n2)cc1	x	4.7%	1.0%	u	-9.3%	25.9µM*
CCCOc1cccc(C2c3c(-c4ccccc4O)n[nH]c3C(=O)N2Cc2ccco2)c1 (stereo not given)	x	11.0%	12.8%	u	-6.8%	u
COc1ccc(-c2cc3c(=O)n(CC(=O)N4CCN(C)CC4)ncn3n2)cc1	-19.8%	x	-22.4%	20.6µM*	-16.4%	-27.1%
Cn1c(-c2ccc3c(c2)OCO3)cnc1NCc1ccccc1	0.0%	0.0%	14.8%	20.6µM*	-16.2%	u
O=C1NC(NS(=O)(=O)c2ccc(Cl)cc2)(C(F)(F)F)C(=O)N1Cc1cccnc1 (stereo not given)	-5.2%	5.3%	-15.8%	0.2%	1.3%	1.1%
COC(=O)[C@@]1(Cc2ccc(F)cc2)[C@@H]2C(=CC(=O)[C@H]2CC(=O)C(=O)N(C)C)CN1C(=O)c1ccccc1	x	2.1%	x	x	x	x
COC(CNS(=O)(=O)c1ccc(S(=O)(=O)NC2CC2)cc1)OC	3.7%	x	-12.4%	-3.1%	-0.6%	21.0%
COc1ccccc1N(C)S(=O)(=O)c1ccc(Cl)c(C(=O)Nc2ccccc2N2CCOCC2)c1	-3.3%	x	11.5%	3.66µM*	x	1.46µM*
CCOC(=O)C1CCN(C(=O)c2c(C)oc3c2C(=O)c2ccccc2C3=O)CC1	-3.7%	3.9%	-23.8%	5.17µM*	-5.5%	7.31µM*
Cc1cccc(Nc2nnc(SCC(=O)Nc3cccc(S(=O)(=O)N4CCCCC4)c3)s2)c1	u	5.8%	7.7%	23.1µM*	-10.7%	23.1µM*
COC(=O)[C@]1(Cc2ccccc2)N[C@H](c2ccc(-c3ccc(Cl)c(Cl)c3)cc2)[C@@H]2C(=O)N(C)C(=O)[C@@H]21	-26.3%	-1.0%	-10.1%	18.4µM*	-8.4%	18.4µM*
S=c1[nH]c2cnccc2n1Cc1ccccc1	u	x	-3.7%	2.8%	10.1%	-9.2%
O=C(NCc1ccccn1)c1cnn(-c2nccc(-c3ccccc3F)n2)c1C1CC1	x	x	x	-7.0%[9.04 µM]	x	-15.3%
Cc1ccn2cc(-c3cccc(S(=O)(=O)N4CCCC4)c3)nc2c1	-15.0%	1.6%	-8.2%	18.4µM*	-4.4%	23.1µM*
COC(=O)[C@]12CCCCC=C1N(CCc1ccc(OC)c(OC)c1)C(=O)[C@H](CC(=O)NCCCN1CCCC1=O)C2	-2.4%	x	x	10.1%	x	-15.6%
